Results taken from PubChem BioAssay (Tox21).
Results filed as inconclusive are left out. Active and inactive are the calls of the source. Calls follow the shape of the dose curve; as a rule, active = well fitted curve in the direction sought with a large enough effect in the repeat runs; inconclusive = weak or mixed curves; inactive = no such curve, though single readings can be large; an effect the other way counts as inactive or inconclusive.

Key:
[1] = qHTS assay to identify small molecule agonists of the RXR signaling pathway - cell viability counter screen (AID 1159529);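 also: HEK 293T cells carrying an RXR-alpha UAS beta-lactamase reporter; series mostly up to about 77 µM; nearly all actives have a fitted effect of over 50% in size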
Procedure, shortened: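 In this parallel viability measure, GeneBLAzer RXR-alpha HEK 293T cells (2% charcoal-stripped FBS) were given a 5 hr preincubation, treated with compounds 16 hr at 37 C, and read by CellTiter-Glo luminescence.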

[2] = qHTS assay to identify small molecule antagonists of the retinoid acid receptor (RAR) signaling pathway - cell viability counter screen (AID 1159551); also: nearly all actives have a fitted effect of over 35% in size
Procedure, shortened: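 Measured by luminescent ATP detection, viability reflects C3RL4 cells treated 6 h at 37 C with test chemicals in the presence of 1 uM (final) retinol.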

[3] = qHTS assay to identify small molecule antagonists of the retinoic acid receptor (RAR) signaling pathway (AID 1159552; also: nearly all actives have a fitted effect of over 50% in size)
Procedure, shortened: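 C3RL4 RARE-luc cells, overnight plating; retinol 1 uM final added right after compound; 6 hr 37 C; luciferase read at 30 min RT.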

[4] = qHTS assay to identify small molecule agonists of the retinoic acid receptor (RAR) signaling pathway (AID 1159553); also: potency is read from the fitted curve at half-maximal effect
Procedure, shortened: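 6 hr compound exposure (DMSO vehicle) of overnight-plated C3RL4 RARE-luc cells at 37 C; luminescence quantified after 30 min RT with luciferase reagent.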

[5] = qHTS assay to identify small molecule antagonists of the estrogen related receptor (ERR) signaling pathway from Tox21 library - cell viability counter screen (AID 1224834); also: nearly all actives have a fitted effect of over 30% in size
Procedure, shortened: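 Seeded ERR cells were rested 6 h at 37 C/5% CO2 before compounds, positive and negative controls or DMSO were added. Incubation continued for 17.5 h, and viability was then quantified by CellTiter-Fluor fluorescence.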

[6] = target: Luciferin 4-monooxygenase (Photinus pyralis) (UniProt P08659); assay: qHTS assay to identify small molecule inhibitors of firefly luciferase (AID 1224835); also: nearly all actives have a fitted effect of over 25% in size; also: potency is read from the fitted curve at half-maximal effect
Sequence of Luciferin 4-monooxygenase (Photinus pyralis) (P08659 whole entry, looked up): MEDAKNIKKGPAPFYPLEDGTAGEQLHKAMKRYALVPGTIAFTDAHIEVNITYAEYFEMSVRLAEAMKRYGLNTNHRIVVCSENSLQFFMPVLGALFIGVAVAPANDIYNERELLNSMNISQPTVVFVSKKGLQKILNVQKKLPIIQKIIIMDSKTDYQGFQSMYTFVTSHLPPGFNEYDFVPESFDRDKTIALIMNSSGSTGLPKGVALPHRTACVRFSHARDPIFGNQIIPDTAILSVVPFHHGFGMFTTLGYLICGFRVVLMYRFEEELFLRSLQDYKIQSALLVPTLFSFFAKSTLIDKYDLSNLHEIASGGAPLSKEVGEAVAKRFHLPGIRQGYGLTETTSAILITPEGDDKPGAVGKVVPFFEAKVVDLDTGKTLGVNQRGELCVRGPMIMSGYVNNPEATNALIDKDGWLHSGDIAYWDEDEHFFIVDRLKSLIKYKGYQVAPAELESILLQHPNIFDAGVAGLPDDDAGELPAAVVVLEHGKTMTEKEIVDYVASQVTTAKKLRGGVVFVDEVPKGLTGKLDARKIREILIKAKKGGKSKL
Procedure, shortened: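 Inhibition of purified Photinus luciferase is measured by luminescence. Substrate levels (D-luciferin, ATP) sit at their KM values. Each compound is tested in a concentration series.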

[7] = qHTS assay to identify small molecule agonists of the constitutive androstane receptor (CAR) signaling pathway - cell viability counter screen (AID 1224836); also: series mostly up to about 92 µM; nearly all actives have a fitted effect of over 45% in size
Procedure, shortened: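 Using CellTiter-Fluor, viability of HepG2 cells harbouring hCAR and CYP2B6-2.2kb was measured following 23 h incubation with a 15-concentration compound series plus PK11195 (0.75 uM final).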

[8] = qHTS assay to identify small molecule antagonists of the constitutive androstane receptor (CAR) signaling pathway - cell viability counter screen (AID 1224837); also: series mostly up to about 92 µM; nearly all actives have a fitted effect of over 45% in size
Procedure, shortened: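 To flag cytotoxic false antagonists, HepG2 hCAR/CYP2B6-2.2kb cells were treated 23 hr with 15-concentration compound series and 50 nM CITCO at 37 C/5% CO2; CellTiter-Fluor fluorescence was the measured end point.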

[9] = target: Nuclear receptor subfamily 1 group I member 3 (Homo sapiens) (UniProt Q14994); assay: qHTS assay to identify small molecule antagonists of the constitutive androstane receptor (CAR) signaling pathway (AID 1224838);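 also: HepG2 cells stably expressing hCAR with CYP2B6 luciferase reporter stimulated by CITCO; nearly all actives have a fitted effect of over 40% in size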
Sequence of Nuclear receptor subfamily 1 group I member 3 (Homo sapiens) (Q14994 whole entry, looked up): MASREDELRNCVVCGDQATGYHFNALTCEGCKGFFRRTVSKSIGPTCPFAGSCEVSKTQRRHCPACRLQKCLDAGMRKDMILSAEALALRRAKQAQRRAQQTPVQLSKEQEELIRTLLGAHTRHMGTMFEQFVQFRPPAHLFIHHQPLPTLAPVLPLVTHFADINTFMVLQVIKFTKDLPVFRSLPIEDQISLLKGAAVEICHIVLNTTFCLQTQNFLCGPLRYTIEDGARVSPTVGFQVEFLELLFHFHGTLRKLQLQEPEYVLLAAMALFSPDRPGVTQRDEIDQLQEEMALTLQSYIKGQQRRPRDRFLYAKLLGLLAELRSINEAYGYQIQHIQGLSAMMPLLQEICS
Procedure, shortened: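 Human hepatoma HepG2 cells expressing hCAR and a CYP2B6 promoter (2.2 kb) luciferase construct; compound titration (15 points) with 50 nM CITCO final, 24 h at 37 C/5% CO2; luminescence via ONE-Glo after 30 min at room temperature.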

[10] = target: Nuclear receptor subfamily 1 group I member 3 (Homo sapiens) (UniProt Q14994); assay: qHTS assay to identify small molecule agonists of the constitutive androstane receptor (CAR) signaling pathway (AID 1224839); also: nearly all actives have a fitted effect of over 15% in size; also: potency is read from the fitted curve at half-maximal effect
Procedure, shortened: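 Double-stable HepG2 cells (hCAR, CYP2B6-2.2kb) seeded 4 h before compound addition. Exposure 24 h with 0.75 uM PK11195 final. Luciferase detected by ONE-Glo.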

Measured: Potency

C[Si]1(C)O[Si](C)(C)O[Si](C)(C)O[Si](C)(C)O[Si](C)(C)O1
inactive: all assays above

C/C=C(\C)C(C)=O
not listed: [10]
inactive: all other assays above

CCCCCCCCCCCCCCCCCC#N
not listed: [10]
inactive: all other assays above

CC(C)=CCC/C(C)=C/COC=O
inactive: all assays above

O=C1OCCO1
not listed: [10]
inactive: all other assays above

CC(C)COC(=O)c1ccccc1
not listed: [10]
inactive: all other assays above

CCCCCC/C=C/C(=O)OC
not listed: [9] | [10]
inactive: all other assays above

CCCSSCCC
inactive: all assays above

Cc1ccc(C)c([N+](=O)[O-])c1
not listed: [10]
inactive: all other assays above

OCCN1CCOCC1
inactive: all assays above

CCOCCOCC
inactive: all assays above

Cn1c(=O)c2c(ncn2CCO)n(C)c1=O
inactive: all assays above

O=C(O)c1cc2ccccc2nc1C(=O)O
not listed: [10]
inactive: all other assays above

OC[C@H]1O[C@@H](O[C@@H]2[C@@H](CO)O[C@](O)(CO)[C@H]2O)[C@H](O)[C@@H](O)[C@H]1O
inactive: all assays above

CO[C@@]1(NC(=O)Cc2cccs2)C(=O)N2C(C(=O)O)=C(COC(N)=O)CS[C@@H]21
inactive: all assays above

C=CCOC(=O)CCCCCC
inactive: all assays above

COc1cc2c(cc1OC)CN(C(=O)[C@H](C)N[C@@H](CCc1ccccc1)C(=O)O)[C@H](C(=O)O)C2
inactive: all assays above

O=C1CCCCO1
inactive: all assays above

CC(=O)O[C@@H]1CC2CCC1(C)C2(C)C (some centres not stated)
inactive: all assays above

CC(=O)OCC(=O)Nc1cc(C#N)cc(NC(=O)COC(C)=O)c1Cl
inactive: all assays above

COc1nc(N)nc2nc[nH]c12
inactive: all assays above

COC(=O)CCCCC(=O)O
inactive: all assays above

ONc1ccccc1
active: [4] 24.1 µM | [6] 22.2 µM | [10] 60.5 µM
inactive: all other assays above

C#CCN[C@@H]1CCc2ccccc21
inactive: all assays above
